Only some compounds are listed: those with a hit (about 19% of all), similar ones and a draw of the others.
HT1080 IDH1KD tx: qHTS for induction of synthetic lethality in tumor cells producing 2HG: qHTS for the HT-1080-IDH1KD cell line; 2% of 360,000 active; AID 686971, 2013; HT-1080 IDH1 knockdown viability, ATP luminescence, 48 h; Potency, µM (doses to about 46.1 µM), usual class: cytotoxic
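Knockdown cells (IDH1KD HT-1080) received compounds 2 h after plating at 750 cells/well and were kept 48 h at 37 °C in 5% FBS RPMI. A CellTiter-Glo luminescence read gave % activity for curve fitting.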
DT40 TDP1 no CPT: qHTS for Inhibitors of human tyrosyl-DNA phosphodiesterase 1 (TDP1): qHTS in cells in absence of CPT | 15% of 420,000 active | AID 686978, 2013 | DT40 Tdp1-/- hTDP1 cells, no CPT, ATP luminescence, 48 h | Potency, µM (titrated, usually from 46.2 µM), hits mostly inhibitors; note: nearly all actives have a fitted effect of over 55% in size
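Growth kinetics read by CellTiter-Glo luminescence after ≥48 hr at 37 °C. Cells: DT40 Tdp1-/- stably carrying human TDP1, 400 per well, compound exposure in the absence of CPT (DMSO vehicle).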
HT1080-NT tox: qHTS for induction of synthetic lethality in tumor cells producing 2HG: qHTS for the HT-1080-NT fibrosarcoma cell line; HT-1080-NT fibrosarcoma viability, CellTiter-Glo ATP luminescence, 48 h; Potency, µM (titrated, usually from 46.1 µM), usual class: cytotoxic; 1.6% of 360,000 active; AID 686970, 2013;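 note: NT is the 2HG producing partner of a matched IDH1 knockdown line; nearly all actives have a fitted effect of over 55% in size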
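Viability of the 2HG-overproducing fibrosarcoma line after 48 hours of compound exposure at 37 degrees C was determined by luminescence with CellTiter-Glo, and concentration-effect curves were then fitted and categorized.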
IL-1B inflam inh: qHTS for Inhibitors of Inflammasome Signaling: IL-1-beta AlphaLISA Primary Screen | 4.7% of 360,000 active | activity change, % at 57.5 µM | THP-1 LPS/ATP IL-1B secretion, AlphaLISA, 16 h; hits give low values | AID 743279, 2014; in the data active = activity change below about -50%; inconclusive = mostly about -30% to -49%
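THP-1 cells pretreated 1 hr with compounds (up to 57.5 uM final), then stimulated with LPS (250 ng/mL final) plus ATP (1.25 mM final); secreted IL-1B measured by AlphaLISA after 16 hr, decreased signal indicating inhibition.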
DT40 TDP1 CPT: qHTS for Inhibitors of human tyrosyl-DNA phosphodiesterase 1 (TDP1): qHTS in cells in presence of CPT | chicken DT40 Tdp1-/-;hTDP1 cells + 20 nM CPT, ATP luminescence, 48 h | Potency, µM (highest dose often 46.2 µM), hits mostly inhibitors | 12% of 420,000 active | AID 686979, 2013; note: nearly all actives have a fitted effect of over 55% in size
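Cell growth measured by CellTiter-Glo luminescence after a minimum 48 h, 37 C compound exposure with 20 nM CPT in Tdp1-knockout DT40 cells stably expressing hTDP1, seeded 400/well; qHTS titration format.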
Each line names hits and unclear results; the compound was inactive in the other large screens. Unless noted, calls come from the whole dose curve; as a rule, active = well fitted curve in the direction sought with a large enough effect; inconclusive = small, poorly fitted or top-dose-only effect, or another doubt; inactive = no such curve, though single readings can be large; an effect the other way counts as inactive or inconclusive.

CCCNS(=O)(=O)c1cc(-c2nnc3c4ccccc4c(C)nn23)ccc1OC	none (no result: HT1080 IDH1KD tx, HT1080-NT tox, IL-1B inflam inh)
CCOC(=O)c1cccc(NC(=O)CSc2nc3ccccc3c(=O)n2CCOC)c1	DT40 TDP1 no CPT 21µM, DT40 TDP1 CPT inconclusive
Nc1nc2c(ncn2[C@@H]2O[C@H](CNCc3ccc4ncccc4c3)[C@@H](O)[C@H]2O)c(=O)[nH]1	none
CCCc1nn2c(=O)cc(COC(=O)c3ccccc3NC(=O)c3cccs3)nc2s1	none (no result: HT1080 IDH1KD tx, HT1080-NT tox, IL-1B inflam inh)
Cc1ccc(Cn2ccn(Cc3ccccc3F)c(=O)c2=O)cc1	none (no result: HT1080 IDH1KD tx, HT1080-NT tox, IL-1B inflam inh)
CCCCCCCCCCCCN1C/C(=C\C(=O)OCC)c2ccccc2S1(=O)=O	DT40 TDP1 no CPT 11µM, DT40 TDP1 CPT 16µM
CCN(CC)S(=O)(=O)c1ccc(NC(=O)C2CCCN(C(=O)c3ccc(Cl)cc3)C2)cc1 (stereo not drawn)	DT40 TDP1 no CPT 23µM, DT40 TDP1 CPT 16µM
CN(C)S(=O)(=O)c1cccc(NC(=S)NCc2ccco2)c1	none
Cc1ccccc1SCC(=O)Nc1cc(S(=O)(=O)N2CCOCC2)ccc1N1CCOCC1	DT40 TDP1 no CPT inconclusive, DT40 TDP1 CPT 16µM
Cc1csc(SCC(=O)NC2CCC(C)CC2)n1 (stereo not drawn)	none
O=C(Cn1nnc2ccccc2c1=O)NCc1ccco1	none
O=C1OCCN1C(=O)[C@H]1[C@H](c2ccccc2)C(c2cccc(Cl)c2)=NN1c1ccc(Br)cc1	none
CCC(Sc1nc2cc3c(cc2c(=O)n1CCCCCC(=O)NCc1ccc2c(c1)OCO2)OCO3)C(=O)NCCCOC (stereo not drawn)	none (no result: HT1080 IDH1KD tx, HT1080-NT tox, IL-1B inflam inh)
Cn1c(SCC(=O)Nc2cc(Cl)cc(Cl)c2)nnc1-c1ccc2nonc2c1	DT40 TDP1 no CPT inconclusive, DT40 TDP1 CPT inconclusive (no result: IL-1B inflam inh)
Cc1ccc(C)n1-c1nnc(N2CCCC(C(=O)Nc3ccc(C(C)C)cc3)C2)s1 (stereo not drawn)	DT40 TDP1 no CPT 13µM, DT40 TDP1 CPT 21µM (no result: HT1080 IDH1KD tx, HT1080-NT tox, IL-1B inflam inh)
COc1ccc(C(=O)NCCOC(C)C)cc1OC1CCN(C(C)=O)CC1	none
COc1ccc([C@H]2CC(=O)C=C(c3ccc4cc[nH]c4c3)C2)cc1	DT40 TDP1 no CPT 23µM, DT40 TDP1 CPT 26µM
CCN(C(=O)COC(=O)C1CCN(S(=O)(=O)c2ccc3c(c2)OCCO3)CC1)C1CCCCC1	none
Cc1ccc2c(c1)N(C(=O)N1CCC(C(=O)Nc3cccc(F)c3)CC1)CCO2	DT40 TDP1 no CPT 18.4µM, DT40 TDP1 CPT inconclusive (no result: HT1080 IDH1KD tx, HT1080-NT tox, IL-1B inflam inh)
Cc1cc(C)cc(OC(=O)N2CCOCC2)c1	none
O=C(NCCCN1CCOCC1)c1ccc2c(=O)n(Cc3ccccc3)c(=S)[nH]c2c1	HT1080 IDH1KD tx 16µM, DT40 TDP1 no CPT inconclusive, HT1080-NT tox 18µM, IL-1B inflam inh -73
O=[N+]([O-])c1nn(-c2ccc3c(c2)OCCO3)n(O)c1=NC1CCCCC1	DT40 TDP1 no CPT inconclusive, DT40 TDP1 CPT 20.6µM
O=C(Nc1cc(F)c(Br)cc1F)c1ccc(Cl)cc1	DT40 TDP1 no CPT inconclusive, HT1080-NT tox inconclusive, DT40 TDP1 CPT inconclusive
CC1(C(=O)NS(=O)(=O)c2cccc(Cl)c2)CCN1C(=O)Cc1ccc(-c2ccccc2)cc1 (stereo not drawn)	none
COc1cccc(N2[C@@H](CC(C)=O)c3ccc(/C=C/C(C)=O)cc3S2(=O)=O)c1	HT1080 IDH1KD tx inconclusive, DT40 TDP1 no CPT 5.17µM, IL-1B inflam inh -99.8, DT40 TDP1 CPT 5.17µM
CCOC(=O)c1c(NS(C)(=O)=O)sc2c1CCC(C)C2 (stereo not drawn)	DT40 TDP1 no CPT inconclusive
CCCCCCn1c(-c2ccco2)nc2oc3cc(OC)ccc3c(=O)c2c1=O	DT40 TDP1 no CPT 21µM, DT40 TDP1 CPT inconclusive
COc1ccccc1NC(=O)CSc1nnc(C2CCCCC2)n1-c1ccccc1	DT40 TDP1 no CPT 12µM, DT40 TDP1 CPT 21µM
Cn1c2ccccc2c2nnc(SCC(=O)Nc3cccc(C(=O)O)c3)nc21	none
COc1ccc(N2C(=O)C(C)(C)C2c2c(O)ccc3ccccc23)cc1 (stereo not drawn)	DT40 TDP1 no CPT 16.4µM, DT40 TDP1 CPT 20.6µM
CCOC(=O)c1[nH]c2ccccc2c1NC(=O)c1ccccc1OCC	DT40 TDP1 no CPT 0.73µM, DT40 TDP1 CPT 0.65µM (no result: HT1080 IDH1KD tx, HT1080-NT tox, IL-1B inflam inh)
CC(=O)NC(CC(=O)NCCN1C(=O)S/C(=C\c2ccccc2)C1=O)c1ccccc1 (stereo not drawn)	DT40 TDP1 no CPT inconclusive, DT40 TDP1 CPT 20.6µM
Cc1cn2c(=O)cc(COc3ccccc3NC(=O)c3ccc(Cl)cc3)nc2s1	none (no result: HT1080 IDH1KD tx, HT1080-NT tox, IL-1B inflam inh)
Cc1cccc2cc(-c3ccccc3)c(-c3ccccc3)c[n+]12	HT1080 IDH1KD tx inconclusive, DT40 TDP1 no CPT 7.3µM, HT1080-NT tox inconclusive, DT40 TDP1 CPT 8.2µM
Cc1ccc(-c2n[nH]c(=S)nc2-c2ccc(C)cc2)cc1	DT40 TDP1 no CPT inconclusive, DT40 TDP1 CPT inconclusive
COc1ccc(OC)c(CN2CCN(C(=O)c3ccc(S(=O)(=O)N4CCCCCC4)cc3)CC2)c1	DT40 TDP1 no CPT 20.6µM, IL-1B inflam inh inconclusive, DT40 TDP1 CPT inconclusive
O=C(NCc1ccc2c(c1)OCO2)c1ccc(CS(=O)Cc2ccc(Cl)cc2)o1 (stereo not drawn)	IL-1B inflam inh -69
Cc1ccc2nc(-c3ccncc3)c(NC3CCCCC3)n2c1	DT40 TDP1 no CPT inconclusive, DT40 TDP1 CPT 23µM
CCCCCc1ccc(-c2cn(CC3CCCCC3)nn2)cc1	DT40 TDP1 no CPT 8.9µM, DT40 TDP1 CPT inconclusive
CN1CCN(c2ccc(Cl)cc2NC(=O)c2ccc(S(=O)(=O)N3CCCCCC3)cc2)CC1	DT40 TDP1 no CPT 16µM, DT40 TDP1 CPT inconclusive
COc1cc(NC(=O)CSc2nnc3c4ccccc4n(C)c3n2)cc(OC)c1OC	DT40 TDP1 no CPT inconclusive (no result: IL-1B inflam inh)
Cc1oc2cc(O)ccc2c(=O)c1Oc1ccccc1	DT40 TDP1 no CPT 5.8µM, DT40 TDP1 CPT 6.5µM
Cn1c(=O)c2c(nc(CN3CCC(C(N)=O)CC3)n2CCCc2ccccc2)n(C)c1=O	DT40 TDP1 no CPT inconclusive
COc1ccc(-n2nc([N+](=O)[O-])c(=NCc3cccnc3)n2O)cc1	DT40 TDP1 no CPT inconclusive, DT40 TDP1 CPT 16.4µM
